Our source for the growth values is PubChem BioAssay (NCI).

Compounds without any hit were thinned out: in the full panel of roughly 83,000, 20% have a hit.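 The endpoint reported here, percent growth, reads 100 for growth as untreated, 0 for no net growth and -100 for all cells dead.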 A number with no mark means an inactive call. Calls of active or inactive are those of the source. The calls were made as follows: active = growth percent below 10; inactive = the rest.

Test systems include DU-145 prostate; K-562 leukemia; MALME-3M melanoma; MDA-MB-231 breast; RXF 393 renal; SF-268 CNS; SF-295 CNS; SF-539 CNS; UACC-257 melanoma; M14 melanoma; HCT-15 colon; HT29 colon; SNB-75 CNS; SNB-19 CNS; U251 CNS; PC-3 prostate; SK-MEL-5 melanoma; UACC-62 melanoma; SK-MEL-28 melanoma.
Common to all, as to assay: NCI-60 one-dose screen, 48 h (100 = growth as untreated, 0 = no growth, -100 = all killed)
What all share (settings): 10 µM unless noted

With `COc1cc(NC(=O)c2cccc(C3CCc4c(cc(OC)c(OC)c4OC)O3)c2)cc(OC)c1OC` (stereo unspecified), the growth is 11.6% with DU-145 prostate; 15% with K-562 leukemia; 21% in the assay on MALME-3M melanoma; 28.3% in the assay with MDA-MB-231 breast; 47.4% in the assay with RXF 393 renal; 73.1% in the assay with SF-268 CNS. Moreover, the growth was 8.61% (active) in the assay with SF-295 CNS; -8.73% (active) in the assay with SF-539 CNS; 33.7% in the assay with UACC-257 melanoma; 22.2% in the assay with M14 melanoma; 7.46% (active) in the assay on HCT-15 colon; 3.59% (active) in the assay on HT29 colon. Moreover, the growth in the assay with SNB-75 CNS is 11.5%; with SNB-19 CNS, 27.1%; in the assay on U251 CNS, 13.5%; in the assay with PC-3 prostate, 18.2%; in the assay on SK-MEL-5 melanoma it was -58% (active); in the assay with UACC-62 melanoma, -28.6% (active). For the same compound, the growth in the assay on SK-MEL-28 melanoma is 38.9%.
As for `C=C1CCC2C3(C)COC(c4ccc(F)cc4)OC3CCC2(C)C1CC(O)C1=CCOC1=O` (stereo unspecified), the growth with DU-145 prostate was 59.3%; in the assay on K-562 leukemia it was 15.2%; in the assay with MALME-3M melanoma, 63.2%; with MDA-MB-231 breast it was 53.5%; with RXF 393 renal, 35.7%; in the assay on SF-268 CNS, 103%. The growth is 64.7% in the assay with SF-295 CNS; 56.3% with SF-539 CNS; 57.9% in the assay with UACC-257 melanoma; 24.7% in the assay with M14 melanoma; 1.99% (active) with HCT-15 colon; 27.8% with HT29 colon. For the same compound, the growth in the assay on SNB-75 CNS was 60.4%; in the assay on SNB-19 CNS, 76.4%; in the assay on U251 CNS, 59.6%; in the assay with PC-3 prostate, 37.6%; with SK-MEL-5 melanoma, 21.9%; in the assay on UACC-62 melanoma, 47.9%. The growth in the assay with SK-MEL-28 melanoma is 41.4%.
Regarding `COc1cc2oc(-c3cccc(C(=O)Nc4cccc([N+](=O)[O-])c4)c3)cc(=O)c2c(OC)c1OC`, the growth with DU-145 prostate is 29.5%; in the assay on K-562 leukemia, 69.2%; in the assay on MALME-3M melanoma it was 11.4%; with MDA-MB-231 breast it was 11.5%; in the assay on RXF 393 renal, -13.4% (active); in the assay on SF-268 CNS, -3.57% (active). The growth with SF-295 CNS is -0.211% (active); with SF-539 CNS, 3.56% (active); in the assay on UACC-257 melanoma, 31.7%; with M14 melanoma, 58.2%; in the assay with HCT-15 colon, 58.1%; in the assay with HT29 colon, 59.9%. Further, the growth with SNB-75 CNS is -6.58% (active); in the assay on SNB-19 CNS, -4.16% (active); with U251 CNS, 23.8%; with PC-3 prostate it was 33.3%; with SK-MEL-5 melanoma, 43.4%; in the assay on UACC-62 melanoma, 18.4%. In addition, the growth with SK-MEL-28 melanoma was 25.3%.
As to `NS(=O)(=O)c1ccc(NNC(=O)CCC(=O)c2ccccc2)cc1`, the growth in the assay with DU-145 prostate is 114%; in the assay with K-562 leukemia it was 71.6%; with MALME-3M melanoma, 107%; in the assay with MDA-MB-231 breast, 99.3%; in the assay on RXF 393 renal, 119%; with SF-268 CNS, 95.8%. Besides, the growth in the assay on SF-295 CNS is 99.4%; in the assay with SF-539 CNS it was 103%; in the assay on UACC-257 melanoma, 103%; with M14 melanoma, 104%; in the assay with HCT-15 colon, 104%; with HT29 colon, 104%. The growth with SNB-75 CNS is 91.9%; in the assay with SNB-19 CNS, 98.3%; in the assay with U251 CNS it was 101%; with PC-3 prostate, 97.6%; in the assay with SK-MEL-5 melanoma, 99.1%; with UACC-62 melanoma, 99.9%. In the assay with SK-MEL-28 melanoma, the growth is 112%.
Consider `O=C(COc1ccc(NC(=O)Nc2ccc(Cl)c(Cl)c2)cc1)N=Nc1c(O)[nH]c2ccc([N+](=O)[O-])cc12`, for which the growth with DU-145 prostate is 64.8%; in the assay with K-562 leukemia, 25.1%; in the assay with MALME-3M melanoma, 77.9%; with MDA-MB-231 breast it was 37%; in the assay on RXF 393 renal, 75.4%; in the assay with SF-268 CNS, 84.3%. The growth in the assay on SF-295 CNS is 53.1%; with SF-539 CNS it was 1.4% (active); in the assay on UACC-257 melanoma, 67.6%; in the assay with M14 melanoma it was 34.4%; in the assay on HCT-15 colon it was 88.5%; in the assay on HT29 colon it was 81.6%. The growth is 66.2% in the assay with SNB-75 CNS; 67% in the assay with SNB-19 CNS; 19.4% in the assay on U251 CNS; 71.6% in the assay with PC-3 prostate; 90.7% in the assay with SK-MEL-5 melanoma; 85.6% with UACC-62 melanoma. The growth in the assay on SK-MEL-28 melanoma was 57.6%.
In the case of `COc1ccc(C2=NN(c3ccccc3)C(c3ccc(OC)c(OCc4ccccc4)c3)C2)cc1OC` (stereo unspecified), the growth was 105% in the assay with DU-145 prostate; 95% in the assay on K-562 leukemia; 92.6% in the assay on MALME-3M melanoma; 100% in the assay with MDA-MB-231 breast; 98.1% in the assay on RXF 393 renal; 96.5% in the assay with SF-268 CNS. Also, the growth in the assay on SF-295 CNS is 107%; in the assay with SF-539 CNS, 99.9%; in the assay with UACC-257 melanoma, 103%; in the assay with M14 melanoma it was 104%; in the assay on HCT-15 colon, 83.8%; with HT29 colon it was 70.5%. Besides, the growth with SNB-75 CNS was 90.6%; in the assay with SNB-19 CNS, 88.1%; in the assay on U251 CNS, 92.4%; in the assay with PC-3 prostate, 98%; in the assay with SK-MEL-5 melanoma it was 94.1%; with UACC-62 melanoma, 81.8%. Moreover, the growth in the assay with SK-MEL-28 melanoma was 115%.
As for `CN(C)CCn1c2ccccc2c2nc3cc(C(F)(F)F)ccc3nc21`, the growth was 31.4% in the assay on DU-145 prostate; 19.3% in the assay on K-562 leukemia; 25.9% in the assay on MALME-3M melanoma; 37.2% with MDA-MB-231 breast; 42.7% in the assay with RXF 393 renal; 52.4% in the assay with SF-268 CNS. The growth is 27.9% in the assay with SF-295 CNS; 26.3% with SF-539 CNS; 45.1% in the assay with UACC-257 melanoma; 40.7% with M14 melanoma; 19.4% in the assay on HCT-15 colon; 27.6% in the assay on HT29 colon. For the same compound, the growth with SNB-75 CNS is 44.5%; with SNB-19 CNS, 36.4%; in the assay with U251 CNS, 38.1%; in the assay on SK-MEL-5 melanoma, 28.3%; in the assay with UACC-62 melanoma it was 44.8%; with SK-MEL-28 melanoma, 44.4%.
On to `c1ccc(-c2csc(Nc3cccc(Nc4nc(-c5ccccc5)cs4)c3)n2)cc1`, for which the growth in the assay on DU-145 prostate is 58.9%; in the assay with K-562 leukemia, 26.6%; with MALME-3M melanoma it was 52.8%; in the assay on MDA-MB-231 breast it was 48%; in the assay with RXF 393 renal it was 63.8%; with SF-268 CNS, 40.6%. The growth in the assay on SF-295 CNS is 37.6%; with SF-539 CNS it was 57.7%; with UACC-257 melanoma it was 46.1%; with M14 melanoma, 47.8%; with HCT-15 colon it was 30.5%; in the assay with HT29 colon, 39.4%. Also, the growth is 48.6% with SNB-75 CNS; 58% with SNB-19 CNS; 51.2% in the assay on U251 CNS; 32.1% in the assay on PC-3 prostate; 21% with SK-MEL-5 melanoma; 50.3% in the assay on UACC-62 melanoma. For the same compound, the growth with SK-MEL-28 melanoma is 60.9%.
